From PubChem
Most compounds without a hit are left out; they make up all but 3.6% or so of the library.
Smad3 inh – Smad3/FoxH1 peptide binding inhibitors, primary screen, biochemical, TR-FRET | Mothers against decapentaplegic homolog 3 (Homo sapiens), P84022 | TR-FRET Smad3/Dy647-FoxH1 peptide binding, europium anti-His | inhibition, % at 25 µM | 0.29% of 88,000 active;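 active = compounds that reduce the energy-transfer binding signal between the protein and its labelled peptide by more than half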;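 also: 0% = Smad3 plus labelled peptide maximal FRET and 100% = peptide-only background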
ERa coact pot – enhancers of ERα–SRC-1 coactivator binding, primary screen, biochemical, TR-FRET, ERα LBD, low estradiol. coactivator binding (% of control), % at 25.6 µM. Estrogen receptor (Homo sapiens), P03372. 1.3% of 86,000 active. AID 639, 2007. TR-FRET ERalpha-LBD/SRC-Cy5 coactivator binding, 2 h; 100 = basal binding, no effect; in the data active = activity above about 200%;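 also: binding measured in presence of low estradiol as agonist stimulus; 0% = peptide alone without receptor and 100% = receptor with peptide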
ERa coact inh – ERα–SRC-1 coactivator interaction inhibitors, primary screen, biochemical, TR-FRET, ERα LBD, estradiol-bound. Estrogen receptor (Homo sapiens), P03372. TR-FRET ER-alpha LBD / SRC-1 peptide. inhibition, % at 25.6 µM. 1.7% of 86,000 active. AID 629, 2007; in the data active = inhibition above about 50%;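 also: 0% = receptor plus peptide control and 100% = peptide only without receptor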
Candida biofilm – clotrimazole potentiators killing Candida biofilms, primary screen, with clotrimazole, Alamar Blue; C. albicans biofilm + clotrimazole; inhibition, % at 6 µM; 0.14% of 85,000 active;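 active = inhibition above 20%; inactive = inhibition below 20%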;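 also: preformed 24 hr biofilms exposed to compound for 48 hr; 0% = biofilm without compound and 100% = blank killed by clotrimazole plus chlorhexidine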
ERb SRC1 inh – inhibitors of ERβ-SRC1 coactivator interaction, primary screen, biochemical, TR-FRET, ERβ LBD, SRC-1 peptide | Estrogen receptor beta (Homo sapiens), Q92731 | TR-FRET ER-beta LBD / SRC1-Cy5 peptide binding; receptor agonist-loaded with 1 µM estradiol | inhibition, % at 25.6 µM | 1.3% of 86,000 active | AID 633, 2007;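 active = compounds whose percent inhibition of the receptor-coactivator binding signal exceeds about 50% in the single-dose screen, limit read from the data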;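 also: 0% = receptor plus peptide wells without compound and 100% = peptide-only wells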
Target sequence (Q92731 whole entry, looked up, the tested form may be a part): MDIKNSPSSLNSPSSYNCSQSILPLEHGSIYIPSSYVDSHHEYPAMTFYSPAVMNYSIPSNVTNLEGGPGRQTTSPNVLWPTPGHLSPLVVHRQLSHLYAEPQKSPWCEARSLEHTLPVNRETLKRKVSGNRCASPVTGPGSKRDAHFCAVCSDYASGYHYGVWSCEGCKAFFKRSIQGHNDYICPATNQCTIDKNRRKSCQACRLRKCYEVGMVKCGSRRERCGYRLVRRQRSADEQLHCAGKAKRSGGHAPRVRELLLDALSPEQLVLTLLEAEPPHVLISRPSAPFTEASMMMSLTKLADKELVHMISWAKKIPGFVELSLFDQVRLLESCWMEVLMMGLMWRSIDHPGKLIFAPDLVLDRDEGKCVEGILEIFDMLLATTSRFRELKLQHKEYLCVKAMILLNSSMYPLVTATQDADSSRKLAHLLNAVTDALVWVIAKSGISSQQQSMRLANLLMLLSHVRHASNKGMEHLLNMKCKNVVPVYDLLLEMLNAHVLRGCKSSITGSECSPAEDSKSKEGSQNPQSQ
* hit, by the source's call; · = no result given; [ ] = another dose, or the depositor's remark.

SMILES	Smad3 inh	ERa coact pot	ERa coact inh	Candida biofilm	ERb SRC1 inh
Cn1c(SCC(=O)Nc2ccccc2F)nnc1-c1cccnc1	-9	121	-3	7	-4
C=CCn1c(COc2ccccc2F)nnc1SCC(=O)NC(=O)NCc1ccco1	-2	98	67*[fluorescence artefact?]	4	54*
CC(C)(NCc1ccccc1Cl)C(=O)O	3	92	0	8	-5
Cc1cc2cc(C(c3nnnn3Cc3ccco3)N3CCCCC3)c(=O)[nH]c2cc1C (centres undefined)	23	176	3	0	11
Cc1cc(C)c2cc3c(ccn3C3OC[C@H](O)[C@H](O)[C@H]3O)cc2n1 (some centres undefined)	4	83	18	1	52*[fluorescence artefact?]
O=c1[nH]c2cc3c(cc2cc1C(c1nnnn1Cc1ccccc1)N1CCN2CCCC2C1)OCCO3 (centres undefined)	-6	129	72*[fluorescence artefact?]	6	44
CC(=O)N1CCN=C1SCc1ccc(Br)cc1	4	108	-2	24*	-8
CCOC(=O)c1ccc(NC(=O)N2CCc3ccccc32)cc1	-4	241*[fluorescence artefact?]	14	4	4
OCCSCc1ccccc1	-8	·	·	·	·
O=C(Nc1nncs1)C1c2ccccc2Oc2ccccc21	-8	112	-1	-7	-8
O=C(C1CCN(S(=O)(=O)c2ccc(F)cc2)CC1)N1CCOCC1	7	106	-11	2	3
COc1cccc(CNC(=O)Cn2c(=O)oc3ccccc32)c1OC	-12	101	2	0	3
COc1ccc(OCCOC(=O)c2ccc(-n3cnnn3)cc2)cc1	-10	101	-5	5	1
COC(=O)c1sc2nc(-c3ccco3)ccc2c1N	8	66	54*	0	73*
CCCN1CCCc2cc(CN)ccc21	53*	59	41	10	54*[fluorescence artefact?]
Cc1ccc(-c2n[nH]c(=S)n2/N=C/C=C\c2ccccc2[N+](=O)[O-])cc1	1	270*[fluorescence artefact?]	52*	-2	49
Cc1noc(C)c1CSc1nc2ccccc2c(=O)n1-c1ccc(Cl)cc1	16	145	38	6	6
Cc1ccc(Cn2nnc3c(=O)n(CC(=O)c4ccccc4)cnc32)cc1	13	103	33	13	4
O=C(Oc1cccc2cccnc12)c1ccc(Br)o1	10	108	-9	4	-11
O=C(O)c1ccc2c(c1)OCCO2	6	110	77*[fluorescence artefact?]	5	3
COc1cccc(OC)c1C(=O)NC(=S)Nc1ccc2c(c1)Cc1ccccc1-2	8	202*	-1	0	0
Cc1ccc(C(=O)Nc2cc(C)c(OCC(=O)N3CCOCC3)c(C)c2)cc1	2	96	-2	5	4
COc1cccc(C(=O)NC(C)C(c2cccs2)N2CCN(C)CC2)c1 (centres undefined)	18	115	-32	7	67*[fluorescence artefact?]
CC1=NOC(=O)/C1=C/c1ccc(-c2ccc(Cl)cc2)o1	0	44	64*[fluorescence artefact?]	5	8
COc1ccc(CNC(=O)c2cc(-c3cccs3)on2)cc1	5	156	76*	11	51*[fluorescence artefact?]
COc1cccc(-c2nnc3n2N=C(C(C)(C)C)CS3)c1	7	104	-16	1	-13
Cc1noc(C)c1S(=O)(=O)N1CCC(C(=O)N2CCC(N3CCCCC3)CC2)CC1	6	94	-4	22*	6
NCc1nnn(Cc2ccccc2)c1N	1	·	·	·	·
CN1CCN(C(=O)c2ccc3c(c2)OCCO3)CC1	1	104	-2	-4	0
CCCC(=O)Nc1ccc(-c2nc3cc(C)c(C)cc3o2)cc1	5	168	69*[fluorescence artefact?]	-1	43
